Source: the supplement of paper PMC8728848
Only a selection was taken, and the strongest signals are over-represented in it overall.

Key:
Assay in all cases: glycan array binding signal (z-score within array); higher = stronger binding
Details in all cases: glycan notation: IUPAC condensed, linker removed
[1] = target: Fuc(a1-2)Gal(b1-3)GalNAc(b1-4)[Neu5Ac(a2-3)]Gal(b1-4)Glc
How it was run: (§1)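 The binding signal is a Z-score computed within each array and averaged over linkers. Arrays of the same protein sequence at different concentrations or buffers were also averaged together. Data originate from 3228 arrays in the Consortium for Functional Glycomics database, kept only where the protein sequence was available.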

[2] = target: Fuc(a1-2)Gal(b1-3)GlcNAc6S
How it was run: as §1

[3] = target: Fuc(a1-2)Gal(b1-3)[Fuc(a1-4)]GlcNAc
How it was run: as §1

[4] = target: Fuc(a1-2)Gal(b1-4)GlcNAc(b1-2)[Fuc(a1-2)Gal(b1-4)GlcNAc(b1-4)]Man(a1-3)[Fuc(a1-2)Gal(b1-4)GlcNAc(b1-2)Man(a1-6)]Man(b1-4)GlcNAc(b1-4)GlcNAc
How it was run: as §1

[5] = target: Fuc(a1-2)Gal(b1-4)GlcNAc(b1-6)GalNAc
How it was run: as §1

[6] = target: Fuc(a1-2)Gal6S(b1-4)Glc6S
How it was run: as §1

[7] = target: Fuc(a1-2)[Gal(a1-3)]Gal(b1-4)GlcNAc(b1-2)Man(a1-3)[Fuc(a1-2)[Gal(a1-3)]Gal(b1-4)GlcNAc(b1-2)Man(a1-6)]Man(b1-4)GlcNAc(b1-4)[Fuc(a1-6)]GlcNAc
How it was run: as §1

[8] = target: Fuc(a1-2)[Gal(a1-3)]Gal(b1-4)GlcNAc(b1-3)[Fuc(a1-2)[Gal(a1-3)]Gal(b1-4)GlcNAc(b1-6)]GalNAc
How it was run: as §1

[9] = target: Fuc(a1-2)[Gal(a1-3)]Gal(b1-4)GlcNAc(b1-6)GalNAc
How it was run: as §1

[10] = target: Fuc(a1-2)[Gal(a1-3)]Gal(b1-4)[Fuc(a1-3)]Glc
How it was run: as §1

[11] = target: Fuc(a1-2)[GalNAc(a1-3)]Gal(b1-3)GlcNAc(b1-3)GalNAc
How it was run: as §1

[12] = target: Fuc(a1-2)[GalNAc(a1-3)]Gal(b1-4)[Fuc(a1-3)]GlcNAc
How it was run: as §1

[13] = target: Fuc(a1-2)[GalNAc(a1-3)]Gal(b1-4)[Fuc(a1-3)]GlcNAc(b1-3)GalNAc
How it was run: as §1

[14] = target: Fuc(a1-3)[Gal(b1-4)]Glc6S
How it was run: as §1

[15] = target: Fuc(a1-3)[Gal(b1-4)]GlcNAc(b1-2)Man(a1-3)[Fuc(a1-3)[Gal(b1-4)]GlcNAc(b1-2)Man(a1-6)]Man(b1-4)GlcNAc(b1-4)GlcNAc
How it was run: as §1

[16] = target: Gal(a1-3)Gal
How it was run: as §1

[17] = target: Gal(a1-3)Gal(b1-3)GlcNAc(b1-6)GalNAc
How it was run: as §1

[18] = target: Gal(b1-3)GalNAc
How it was run: as §1

[19] = target: Gal(b1-3)GalNAc(b1-3)Gal(a1-4)Gal(b1-4)Glc
How it was run: as §1

[20] = target: Gal(b1-3)GalNAc(b1-4)[Neu5Ac(a2-3)]Gal(b1-4)Glc
How it was run: as §1

[21] = target: Gal(b1-3)GlcNAc(a1-3)Gal(b1-4)GlcNAc
How it was run: as §1

[22] = target: Gal(b1-3)GlcNAc(b1-3)Gal(b1-4)Glc
How it was run: as §1

[23] = target: Gal(b1-3)GlcNAc(b1-3)Gal(b1-4)GlcNAc(b1-6)[Gal(b1-3)GlcNAc(b1-3)]Gal(b1-4)Glc
How it was run: as §1

[24] = target: Gal(b1-3)GlcNAc(b1-3)GalNAc
How it was run: as §1

[25] = target: Gal(b1-3)[Fuc(a1-4)]GlcNAc(b1-3)Gal(b1-4)[Fuc(a1-3)]GlcNAc
How it was run: as §1

[26] = target: Gal(b1-4)Glc
How it was run: as §1

[27] = target: Gal(b1-4)GlcNAc(b1-2)Man(a1-3)[Gal(b1-4)GlcNAc(b1-2)Man(a1-6)]Man(b1-4)GlcNAc(b1-4)GlcNAc
How it was run: as §1

[28] = target: Gal(b1-4)GlcNAc(b1-2)Man(a1-3)[Gal(b1-4)GlcNAc(b1-2)Man(a1-6)][Gal(b1-4)GlcNAc(b1-4)]Man(b1-4)GlcNAc(b1-4)[Fuc(a1-6)]GlcNAc
How it was run: as §1

[29] = target: Gal(b1-4)GlcNAc(b1-2)Man(a1-6)Man(b1-4)GlcNAc(b1-4)GlcNAc
How it was run: as §1

[30] = target: Gal(b1-4)GlcNAc(b1-3)Gal(b1-4)GlcNAc(b1-3)Gal(b1-4)GlcNAc
How it was run: as §1

[31] = target: Gal(b1-4)GlcNAc(b1-3)Gal(b1-4)GlcNAc(b1-3)Gal(b1-4)GlcNAc(b1-2)Man(a1-3)[Gal(b1-4)GlcNAc(b1-3)Gal(b1-4)GlcNAc(b1-3)Gal(b1-4)GlcNAc(b1-2)Man(a1-6)]Man(b1-4)GlcNAc(b1-4)[Fuc(a1-6)]GlcNAc
How it was run: as §1

[32] = target: Gal3S(b1-4)Glc
How it was run: as §1

[33] = target: Gal6S(b1-3)GlcNAc
How it was run: as §1

[34] = target: GalNAc(a1-3)GalNAc(b1-3)Gal(a1-4)Gal(b1-4)Glc
How it was run: as §1

[35] = target: GalNAc(b1-4)Gal(b1-4)Glc
How it was run: as §1

[36] = target: GlcNAc(a1-4)Gal(b1-3)GlcNAc
How it was run: as §1

[37] = target: GlcNAc(b1-2)[GlcNAc(b1-4)]Man(a1-3)[GlcNAc(b1-2)Man(a1-6)]Man(b1-4)GlcNAc(b1-4)GlcNAc
How it was run: as §1

[38] = target: GlcNAc(b1-2)[GlcNAc(b1-6)]Man(a1-6)[GlcNAc(b1-2)Man(a1-3)]Man(b1-4)GlcNAc(b1-4)GlcNAc
How it was run: as §1

[39] = target: GlcNAc(b1-3)Gal(b1-4)GlcNAc(b1-3)Gal(b1-4)GlcNAc(b1-3)Gal(b1-4)GlcNAc(b1-2)[GlcNAc(b1-3)Gal(b1-4)GlcNAc(b1-3)Gal(b1-4)GlcNAc(b1-3)Gal(b1-4)GlcNAc(b1-6)]Man(a1-6)[GlcNAc(b1-3)Gal(b1-4)GlcNAc(b1-3)Gal(b1-4)GlcNAc(b1-3)Gal(b1-4)GlcNAc(b1-2)Man(a1-3)]Man(b1-4)GlcNAc(b1-4)[Fuc(a1-6)]GlcNAc
How it was run: as §1

[40] = target: GlcNAc(b1-3)[GlcNAc(b1-6)]Gal(b1-4)GlcNAc
How it was run: as §1

[41] = target: Man(a1-2)Man(a1-3)[Man(a1-2)Man(a1-6)]Man(a1-6)[Man(a1-2)Man(a1-2)Man(a1-3)]Man(b1-4)GlcNAc(b1-4)GlcNAc
How it was run: as §1

[42] = target: Man(a1-3)[Man(a1-6)]Man(a1-6)[Man(a1-3)]Man
How it was run: as §1

[43] = target: Man(b1-4)GlcNAc
How it was run: as §1

[44] = target: Neu5Ac(a2-3)Gal(b1-3)GalNAc6S
How it was run: as §1

[45] = target: Neu5Ac(a2-3)Gal(b1-3)GlcNAc
How it was run: as §1

[46] = target: Neu5Ac(a2-3)Gal(b1-3)GlcNAc(b1-3)GalNAc
How it was run: as §1

[47] = target: Neu5Ac(a2-3)Gal(b1-3)[GlcNAc(b1-6)]GalNAc
How it was run: as §1

[48] = target: Neu5Ac(a2-3)Gal(b1-4)GlcNAc(b1-2)[Neu5Ac(a2-3)Gal(b1-4)GlcNAc(b1-6)]Man(a1-6)[Neu5Ac(a2-3)Gal(b1-4)GlcNAc(b1-2)Man(a1-3)][GlcNAc(b1-4)]Man(b1-4)GlcNAc(b1-4)GlcNAc
How it was run: as §1

[49] = target: Neu5Ac(a2-3)Gal(b1-4)GlcNAc(b1-3)Gal(b1-4)GlcNAc(b1-2)Man(a1-3)[Neu5Ac(a2-3)Gal(b1-4)GlcNAc(b1-3)Gal(b1-4)GlcNAc(b1-2)Man(a1-6)]Man(b1-4)GlcNAc(b1-4)GlcNAc
How it was run: as §1

[50] = target: Neu5Ac(a2-3)Gal(b1-4)GlcNAc(b1-3)Gal(b1-4)GlcNAc(b1-3)[Neu5Ac(a2-3)Gal(b1-4)GlcNAc(b1-3)Gal(b1-4)GlcNAc(b1-6)]GalNAc
How it was run: as §1

[51] = target: Neu5Ac(a2-3)Gal(b1-4)[Fuc(a1-3)]GlcNAc
How it was run: as §1

[52] = target: Neu5Ac(a2-3)Gal(b1-4)[Fuc(a1-3)]GlcNAc(b1-3)GalNAc
How it was run: as §1

[53] = target: Neu5Ac(a2-3)Gal(b1-4)[Fuc(a1-3)]GlcNAc6S
How it was run: as §1

[54] = target: Neu5Ac(a2-6)Gal(b1-4)GlcNAc(b1-2)[Neu5Ac(a2-6)Gal(b1-4)GlcNAc(b1-4)]Man(a1-3)[GlcNAc(b1-4)][Neu5Ac(a2-6)Gal(b1-4)GlcNAc(b1-4)Man(a1-6)]Man(b1-4)GlcNAc(b1-4)GlcNAc
How it was run: as §1

[55] = target: Neu5Ac(a2-6)Gal(b1-4)GlcNAc(b1-3)Gal(b1-4)GlcNAc(b1-3)Gal(b1-4)GlcNAc(b1-2)Man(a1-3)[Neu5Ac(a2-6)Gal(b1-4)GlcNAc(b1-3)Gal(b1-4)GlcNAc(b1-3)Gal(b1-4)GlcNAc(b1-2)Man(a1-6)]GalNAc
How it was run: as §1

[56] = target: Neu5Ac(a2-6)Gal(b1-4)GlcNAc(b1-6)GalNAc
How it was run: as §1

[57] = target: Neu5Ac(a2-8)Neu5Ac
How it was run: as §1

[58] = target: Neu5Ac(a2-8)Neu5Ac(a2-3)[GalNAc(b1-4)]Gal(b1-4)Glc
How it was run: as §1

B1: Pwp5 ND (Candida glabrata) (protein)
chain: MGSSHHHHHHSSGLVPRGSHMASANPVPLTNVCYFPEEYPRQAGFRAITAGLASTILQGSVDELLNYSGLSSLTTQQTTTTTPNFQLPTLPLPTNVYGLTVVPLYLLVQLQGYFVPPVSGQYTFSLENTNDAAIIFFGNPSAFPCGDLSAWPQASADDITVTDGTFPSRTLFLKAGVAYPMRISYYNSLGSGNLAVSFTDPGGTKRTNWNGYIWRYNSCSTCTYT
- glycan array binding signal (z-score) [1]: -0.235
- glycan array binding signal (z-score) [2]: -0.214
- glycan array binding signal (z-score) [3]: 0.311
- glycan array binding signal (z-score) [4]: 2.82
- glycan array binding signal (z-score) [5]: 3.91
- glycan array binding signal (z-score) [6]: 2.41
- glycan array binding signal (z-score) [7]: 0.284
- glycan array binding signal (z-score) [8]: -0.58
- glycan array binding signal (z-score) [9]: 0.176
- glycan array binding signal (z-score) [10]: -0.527
- glycan array binding signal (z-score) [11]: 0.59
- glycan array binding signal (z-score) [12]: -0.827
- glycan array binding signal (z-score) [13]: -0.156
- glycan array binding signal (z-score) [14]: 3.45
- glycan array binding signal (z-score) [15]: 1.55
- glycan array binding signal (z-score) [16]: -0.029
- glycan array binding signal (z-score) [17]: -0.579
- glycan array binding signal (z-score) [18]: -0.212
- glycan array binding signal (z-score) [19]: 3.41
- glycan array binding signal (z-score) [20]: -0.51
- glycan array binding signal (z-score) [21]: -0.125
- glycan array binding signal (z-score) [22]: -0.276
- glycan array binding signal (z-score) [23]: -0.519
- glycan array binding signal (z-score) [24]: -0.596
- glycan array binding signal (z-score) [25]: 0.251
- glycan array binding signal (z-score) [26]: -0.548
- glycan array binding signal (z-score) [27]: -0.247
- glycan array binding signal (z-score) [28]: -0.557
- glycan array binding signal (z-score) [29]: 0.775
- glycan array binding signal (z-score) [30]: -0.555
- glycan array binding signal (z-score) [31]: 3.19
- glycan array binding signal (z-score) [32]: -0.405
- glycan array binding signal (z-score) [33]: -0.366
- glycan array binding signal (z-score) [34]: -0.548
- glycan array binding signal (z-score) [35]: 0.779
- glycan array binding signal (z-score) [36]: -0.557
- glycan array binding signal (z-score) [37]: -0.667
- glycan array binding signal (z-score) [38]: 3.15
- glycan array binding signal (z-score) [39]: 1.57
- glycan array binding signal (z-score) [40]: -0.152
- glycan array binding signal (z-score) [41]: -0.293
- glycan array binding signal (z-score) [42]: 5.77
- glycan array binding signal (z-score) [43]: -0.41
- glycan array binding signal (z-score) [44]: -0.411
- glycan array binding signal (z-score) [45]: 0.287
- glycan array binding signal (z-score) [46]: 0.055
- glycan array binding signal (z-score) [47]: -0.173
- glycan array binding signal (z-score) [48]: 13
- glycan array binding signal (z-score) [49]: -0.247
- glycan array binding signal (z-score) [50]: 4.41
- glycan array binding signal (z-score) [51]: -0.271
- glycan array binding signal (z-score) [52]: -0.138
- glycan array binding signal (z-score) [53]: 0.989
- glycan array binding signal (z-score) [54]: -0.613
- glycan array binding signal (z-score) [55]: 3.34
- glycan array binding signal (z-score) [56]: 3.96
- glycan array binding signal (z-score) [57]: 0.246
- glycan array binding signal (z-score) [58]: 0.315
